Source: PubChem
In the library only some 3.2% were active in any assay of this set; here they are far more common.
mTORC1 inh: reduces mTORC1 signaling in Tsc2 and p53 null MEF cells. Tsc2-/- p53-/- MEF, phospho-rpS6 immunofluorescence/PI, 24 h. AID 493208. 44,000 compounds, 0.78% hits. Potency, µM (titrated, usually from 38.3 µM), without a hit: top-dose activity change, negative = inhibition, usual class: inhibitors;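 note: potency is the fitted concentration of half-maximal effect; plate controls were DMSO for no effect and rapamycin for full effect; nearly all actives have a fitted effect of over 50% in size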
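Compounds act on Tsc2-/-, p53-/- fibroblasts carrying an empty vector for 24 h before fixation and dual staining for phospho-S6 and DNA (propidium iodide). Values are percentages of cells above a rapamycin-defined pS6/PI threshold.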
p53null 32C kill: p53 null cell cytotoxicity, permissive temperature | H1299-neo p53 null cells, ATP luminescence, 24 h, 32C | Potency, µM (series often up to 46.1 µM), for inactives: top-dose activity change, negative = cytotoxicity, actives largely listed as cytotoxic | 55,000 compounds, 0.62% hits | AID 903;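 note: potency is the fitted concentration of half-maximal effect; 0% = DMSO only and -100% = full killing by 100 µM tamoxifen; nearly all actives have a fitted effect of over 55% in size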
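ATP-content luminescence in p53-null H1299-neo cells after 24 h compound exposure (up to 46 uM) at 32C permissive temperature; 0% and 100% killing set by DMSO and 100 uM tamoxifen; Hill-equation AC50.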
S16 F2sN tox: toxic to S16 Pmp22-F2sN Schwann cells; S16 Pmp22-F2sN Schwann cells viability, CellTiter-Glo, 24 h; Potency, µM (top dose mostly 57.5 µM), without a hit: top-dose activity change, negative = cytotoxicity, actives largely listed as cytotoxic; 43,000 compounds, 0.48% hits; note: potency is the fitted concentration of half-maximal effect; % is set by controls: 0 for no effect and ±100 for the full control effect; nearly all actives have a fitted effect of over 65% in size
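Used to flag compounds lowering reporter output through toxicity, this quantitative HTS measures ATP-based CellTiter-Glo luminescence in S16 Pmp22-F2sN Schwann cells after 24 h compound exposure at 37C.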
PMP22 txn: modulators of PMP22 gene transcription in S16 Schwann cells | Potency, µM (series often up to 57.5 µM), for inactives: at the top dose activity change, negative = inhibition, actives largely listed as inhibitors | S16 Pmp22-F2sN Schwann cells (luciferase reporters placed in the Pmp22 gene), FLuc/NLuc coincidence luminescence, 24 h | 43,000 compounds, 2% hits | AID 1508649; active = clear falling dose curves in both reporters; inconclusive = both reporters move, but less clearly or upward; inactive = either reporter flat; the % is the NLuc reporter signal; note: potency is the fitted concentration of half-maximal effect; % is set by controls: 0 for no effect and ±100 for the full control effect
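S16(c9) Schwann cells with FLuc/NLuc coincidence reporter in the Pmp22 3' UTR; compounds pin-transferred, 24 h at 37C. Dual-luciferase read: FLuc first, then NLuc after Stop&Glo, each 10 min at room temperature.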
p53null 39C kill: p53 null cell cytotoxicity, nonpermissive temperature; H1299 p53-null (neo) cells, 39C, ATPlite viability, 24 h; Potency, µM (series often up to 46.1 µM), for inactives: at the highest dose activity, negative = cell killing, most hits filed as cytotoxic; 55,000 compounds, 0.97% hits; AID 904;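 note: potency is the fitted concentration of half-maximal effect; 0% = DMSO only and -100% = full killing by 100 µM tamoxifen; nearly all actives have a fitted effect of over 50% in size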
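Temperature-shift cytotoxicity format: compound titrations on p53-null or A138V-expressing H1299 cells held 24 hr at 39C, cell ATP then measured, AC50 from Hill model.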
NLuc saturating: inhibits NanoLuc at saturating substrate, PMP22 counter-screen. shares compounds with PMP22 txn. Secreted NLuc enzyme (filtered S16 cell medium), Nano-Glo luminescence. Potency, µM (top dose mostly 57.5 µM), without a hit: top-dose activity change, negative = inhibition, hits mostly inhibitors. 690 compounds, 4% hits; note: potency is the fitted concentration of half-maximal effect; % is set by controls: 0 for no effect and ±100 for the full control effect
NLuc Km counter: NanoLuc inhibition at Km substrate, PMP22 artifact check | secreted NLuc enzyme, coelenterazine luminescence, Km conditions | AID 1508639 | Potency, µM (top dose mostly 57.5 µM), without a hit: at the top dose activity change, negative = inhibition, actives largely listed as inhibitors | shares compounds with PMP22 txn | 690 compounds, 5% hits; note: potency is the fitted concentration of half-maximal effect; % is set by controls: 0 for no effect and ±100 for the full control effect
FLuc counter: counter-screen for PMP22 expression modulators: firefly luciferase inhibition. 690 tested, under 10 active. AID 1508640. shares compounds with PMP22 txn. Potency, µM (titrated, usually from 57.5 µM), without a hit: top-dose activity, negative = inhibition, hits mostly inhibitors. purified P. pyralis FLuc, luminescence, 10 min; note: % of control where 0% means no effect
Target sequence (P08659 whole entry, looked up): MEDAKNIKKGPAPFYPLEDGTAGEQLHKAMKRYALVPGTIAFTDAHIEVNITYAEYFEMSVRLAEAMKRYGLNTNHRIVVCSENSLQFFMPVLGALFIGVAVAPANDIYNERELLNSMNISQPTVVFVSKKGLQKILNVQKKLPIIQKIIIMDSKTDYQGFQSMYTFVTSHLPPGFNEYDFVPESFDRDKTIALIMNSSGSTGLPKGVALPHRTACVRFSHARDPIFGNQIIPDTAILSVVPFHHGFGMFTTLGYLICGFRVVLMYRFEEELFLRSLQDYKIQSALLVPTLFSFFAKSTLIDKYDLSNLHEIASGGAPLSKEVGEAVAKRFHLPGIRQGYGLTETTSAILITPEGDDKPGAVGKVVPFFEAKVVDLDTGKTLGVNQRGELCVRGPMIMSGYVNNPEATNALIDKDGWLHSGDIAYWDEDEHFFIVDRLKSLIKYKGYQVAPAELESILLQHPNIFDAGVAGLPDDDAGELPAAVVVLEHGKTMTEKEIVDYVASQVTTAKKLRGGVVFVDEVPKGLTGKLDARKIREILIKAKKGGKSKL
S16 viab conf: S16 Schwann cell cytotoxicity, confirmatory; Potency, µM (top dose mostly 57.5 µM), for inactives: at the top dose activity change, negative = viability loss, usual class: cytotoxic; shares compounds with PMP22 txn; S16 Schwann cells viability, CellTiter-Glo ATP luminescence, 24 h; 690 compounds, 7% hits; note: potency is the fitted concentration of half-maximal effect; % is set by controls: 0 for no effect and ±100 for the full control effect
PMP22 txn cnf: PMP22 transcription modulation, confirmatory; shares compounds with PMP22 txn; S16 Schwann cells Pmp22-F2sN, dual luciferase, 24 h; Potency, µM (highest dose often 57.5 µM), for inactives: at the top dose activity change, negative = inhibition, actives largely listed as inhibitors; 690 compounds, 22% hits; AID 1508646; active = clear falling dose curves in both reporters; inconclusive = both reporters move, but less clearly or upward; inactive = either reporter flat; the % is the FLuc reporter signal; note: potency is the fitted concentration of half-maximal effect
PMP22 prot conf: rat PMP22 protein level modulation, confirmatory. shares compounds with PMP22 txn. Potency, µM (doses to about 27.9 µM), for the others: at the top dose activity change, negative = inhibition, usual class: inhibitors. S16 Schwann cells Pmp22-HiBiT, luminescence, 48 h. 95 tested, under 10 active
Target sequence (P25094 whole entry, looked up): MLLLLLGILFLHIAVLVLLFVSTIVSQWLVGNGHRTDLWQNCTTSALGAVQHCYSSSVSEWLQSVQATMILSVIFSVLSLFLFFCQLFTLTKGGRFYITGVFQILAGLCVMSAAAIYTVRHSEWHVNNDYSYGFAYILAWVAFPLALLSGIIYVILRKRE
The depositor's hits bear a star; u = inconclusive; x = no result given. Unless noted, calls come from the whole dose curve; as a rule, active = well fitted curve in the direction sought with a large enough effect; inconclusive = small, poorly fitted or top-dose-only effect, or another doubt; inactive = no such curve, though single readings can be large; an effect the other way counts as inactive or inconclusive.

SMILES | mTORC1 inh | p53null 32C kill | S16 F2sN tox | PMP22 txn | p53null 39C kill | NLuc saturating | NLuc Km counter | FLuc counter | S16 viab conf | PMP22 txn cnf | others
O=c1oc2ccccc2cc1-c1cn2cc(Cc3ccc(Br)cc3)sc2n1 | -13.4% | 7.2% | -0.7% | u | u | 2.7% | 0.0% | -1.9% | 1.1% | u
COc1ccc(OCC(O)Cn2c(=N)n(CCN3CCCCC3)c3ccccc32)cc1 (stereo unspecified) | x | -5.7% | u | u | u | x | x | x | x | x
COc1ccc(-c2nc3ccccc3o2)cc1NC(=O)CSc1ccc(Cl)cc1 | 7.4% | 0.1% | 0.4% | u | -18.7% | x | x | x | x | x
COc1ccc(C)cc1NC(=O)c1cc(S(=O)(=O)N2CCN(c3cccc(C)c3C)CC2)ccc1F | u | -15.0% | -9.9% | u | 19.2% | -1.8% | 5.2% | -2.6% | -3.7% | 7.2%
CCc1ccc(C(=O)c2cn(CC(=O)Nc3ccc4c(c3)OCO4)c3ccc(Cl)cc3c2=O)cc1 | u | -19.7% | -15.8% | u | u | x | x | x | x | x
Cc1cccc(-c2nc(SCC(=O)Nc3ccc4c(c3)OCO4)c(-c3ccccc3)[nH]2)c1 | -3.7% | -11.7% | u | u | 13.4% | x | x | x | x | x
CCCCN(CCCNC(=O)c1cc(Nc2ccc(OC)cc2OC)nc2ccccc12)Cc1ccccc1 | -21.3% | 16.0% | -21.8% | u | u | x | x | x | x | x
CCSc1nnc2c(n1)OC(c1ccc(C)cc1)N(C(C)=O)c1ccccc1-2 (stereo unspecified) | -2.2% | 42.5% | -25.1% | u | -0.2% | u | -17.0% | 5.5% | -4.4% | -7.4%
COc1ccc(C2Oc3nc(SC)nnc3-c3ccccc3N2C(C)=O)cc1 (stereo unspecified) | 8.7% | 6.8% | 0.7% | u | u | x | x | x | x | x
COc1ccc(OC)c(NC(=O)CSc2c3c(nc4ccccc24)CCCC3)c1 | u | 21.1% | u | 9.46µM* | 98.1% | u | u | 3.8% | u | 12.2µM* | PMP22 prot conf=u
Cc1cc(N2CCN(c3cccc(C(F)(F)F)c3)CC2)n2nc(-c3ccccc3C)nc2n1 | -4.8% | -5.5% | 1.8% | 16.3µM* | -13.5% | u | -19.2% | -10.4% | -6.3% | u
CCCCNc1nc2c(S(=O)(=O)c3ccc(Cl)cc3)nnn2c2ccsc12 | 4.9% | 0.3% | -0.1% | 20µM* | -8.1% | -13.9% | u | 3.7% | -2.9% | -19.1%
Cc1ccc(S(=O)(=O)c2nnn3c2nc(NC2CCCCCC2)c2sccc23)cc1C | -9.0% | 7.5% | 0.7% | 20µM* | 14.9% | u | -4.2% | -7.9% | 6.1% | 16.5µM* | PMP22 prot conf=u
O=C(CCS(=O)(=O)c1nc(-c2cccs2)cc(C(F)(F)F)n1)Nc1ccc(Br)cc1 | u | 5.1% | u | 6.45µM* | 47.2% | -7.2% | u | -3.0% | u | 10.9µM* | PMP22 prot conf=64.8%
CC(=O)Nc1cccc(NC(=O)C(=O)NCCc2sc(-c3ccccc3)nc2C)c1 | u | 3.3% | -5.4% | 2.47µM* | -28.0% | -18.2% | u | -3.7% | -0.4% | 3.64µM*
CCN(CCCNC(=O)c1cc(Nc2ccc(OC)cc2OC)nc2ccccc12)c1cccc(C)c1 | 2.3% | 10.9% | -7.1% | 15µM* | 8.3% | -12.9% | -0.5% | -21.5% | -4.2% | -17.8%
Cc1ccc(-n2c3c(cc(C(=O)Nc4ccccc4C(N)=O)c2=O)C(=O)CC(C)(C)C3)cc1 | 1.6% | 1.7% | 0.0% | 3.4µM* | -5.6% | u | -4.1% | 5.0% | -13.8% | -31.9%
Cc1ccc(C)c(Cn2nnc(C(=O)NCc3ccc(Cl)cc3Cl)c2N)c1 | -13.6% | 4.6% | -0.3% | u | u | x | x | x | x | x
CCN(CC)CCNC(=O)c1ccc2c(c1)sc1nc(-c3ccc(F)cc3)cn12 | -11.0% | -1.6% | u | u | -13.5% | x | x | x | x | x
COc1cc2ccccc2cc1C(=O)Nc1ccc2oc(-c3cccc(Cl)c3Cl)nc2c1 | u | 2.7% | u | 4.22µM* | 37.5% | -10.3% | 0.7% | -27.8% | 27.3µM* | 12.2µM*
Cc1ccc(Cl)cc1-n1ncc2c(N3CCC(C)CC3)ncnc21 | -12.9% | 12.1% | -23.7% | u | -6.4% | x | x | x | x | x
COC(=O)c1c(-c2ccc(Cl)cc2)noc1N1CCN(c2cc(C)ccc2C)CC1 | u | -5.4% | u | 5.62µM* | 4.8% | -6.2% | -1.4% | 2.2% | u | 17.2µM* | PMP22 prot conf=u
O=S(=O)(c1ccc(Cl)cc1)c1nnn2c1nc(N1CCCCC1)c1sccc12 | 0.1% | -0.2% | 1.9% | u | 7.2% | u | 0.6% | 5.2% | 5.6% | u
COc1ccc(OC)c(CCNc2ncnc3onc(C)c23)c1 | u | -8.1% | -17.2% | 11.3µM* | -6.5% | -8.7% | -3.6% | u | -13.1% | -26.1%
O=C(NCc1ccccc1Cl)c1cnc(N2CCCCC2)c2ccccc12 | u | 16.3% | 2.8% | -31.2% | 8.7% | x | x | x | x | x
Cc1ccc(CNC(=O)CN2C(=O)COc3ccccc32)cc1 | 12.5% | -15.4% | 1.2% | 1.2% | 2.5% | x | x | x | x | x
COC(=O)c1c(-c2ccc(Cl)cc2)noc1N1CCN(c2ccc(C)cc2C)CC1 | 8.0% | -7.3% | u | 10µM* | u | -4.8% | -2.0% | 2.8% | u | 19.3µM*
